# Compound activity deposited in PubChem BioAssay by National Center for Advancing Translational Sciences (NCATS).
# D1 agonist: Allosteric Agonists of the Human D1 Dopamine Receptor: qHTS. D(1A) dopamine receptor (Homo sapiens), P21728. HEK293 T-REx D1 cells, calcium flux, agonist mode. activation, % at 2 µM. 1% of 360,000 active. AID 504660, 2011; note: 0% is about no effect
#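 Agonism was scored from calcium flux recorded over 180 s (1 read/s) after pintool compound addition, following a 10-cycle baseline. Cells were inducible force-coupled HEK293 TREx D1, plated overnight at 30 C and loaded with no-wash calcium dye.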
# TRHR ag: qHTS for Small Molecule Agonists and Allosteric Enhancers of Human TRH Receptor: Primary Screen for Agonists; Thyrotropin-releasing hormone receptor (Homo sapiens), P34981; TRHR cells, calcium flux fluo-8, FDSS agonist mode; activation, % at 2 µM; 0.18% of 360,000 active; AID 493084, 2011; note: 0% is about no effect
# Target sequence (P34981 whole entry, looked up): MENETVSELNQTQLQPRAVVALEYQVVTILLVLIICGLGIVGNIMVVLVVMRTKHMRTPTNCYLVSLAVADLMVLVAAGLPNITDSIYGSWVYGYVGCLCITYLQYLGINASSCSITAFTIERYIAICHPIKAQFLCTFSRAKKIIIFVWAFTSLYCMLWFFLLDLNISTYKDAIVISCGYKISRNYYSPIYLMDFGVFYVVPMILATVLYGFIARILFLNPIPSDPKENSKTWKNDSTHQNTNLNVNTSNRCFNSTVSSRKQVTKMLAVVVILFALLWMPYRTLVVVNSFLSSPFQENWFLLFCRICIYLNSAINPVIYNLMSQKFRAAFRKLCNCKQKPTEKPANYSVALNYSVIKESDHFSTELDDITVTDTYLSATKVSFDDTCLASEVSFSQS
#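 Steps: seed TRHR cells overnight; add fluo-8 no-wash Ca dye, RT 30 min–1.5 h; record 10 s baseline; pin-transfer compounds; monitor fluorescence 1 cycle/s for the agonist window. Calcium increases flag candidate agonists.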
# TRHR enhancer: qHTS for Small Molecule Agonists and Allosteric Enhancers of Human TRH Receptor: Primary Screen for Enhancers | Thyrotropin-releasing hormone receptor (Homo sapiens), P34981 | TRHR cells, fluo-8 calcium fluorescence, EC20 TRH enhancement | enhancement, % at 2 µM | 0.66% of 360,000 active; in the data active = enhancement above about 30%; note: 0% is about no effect
#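 TRHR-expressing cells loaded with fluo-8 calcium dye were read kinetically (ex 480/em 530) during compound addition, then stimulated with an EC20 of TRH (10 nM final). Enhancement of the Gq-mediated intracellular calcium response was scored.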
# D1 antag: Antagonist of Human D 1 Dopamine Receptor: qHTS; AID 504652, 2011; activity change, negative = inhibition, % at 10 µM; HEK293 TREx D1 cells, calcium flux, dopamine EC80; stronger effect = lower value; D(1A) dopamine receptor (Homo sapiens), P21728; 3.2% of 360,000 active; in the data active = activity change below about -30%; note: % is set by controls: 0 for no effect and ±100 for the full control effect
#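 Allosteric or orthosteric antagonism assessed as attenuation of the calcium response to EC80 dopamine, added 180 s after compound, in induced HEK293 Trex D1 cells loaded with no-wash calcium dye.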
# D1 potentiator: Potentiators of Human D1 Dopamine Receptor: qHTS; D(1A) dopamine receptor (Homo sapiens), P21728; HEK293 TREx D1 cells, calcium flux, dopamine EC20 potentiation; potentiation, % at 10 µM; 0.036% of 360,000 active; in the data active = potentiation above about 30%; note: 0% is about no effect
# The depositor's hits bear a star; . = no result shown; ! = not confirmed by another sample. Rows were chosen to be rich in hits. Some 4.6% of all compounds tested hit in one or more screens of this group. Cut-off read from the data, not from the text of the source, unless noted: active = activation above about 30%; inactive = the rest.
SMILES,D1 agonist,TRHR ag,TRHR enhancer,D1 antag,D1 potentiator
CCOc1ccc(-n2c(C)cc(/C=N/Nc3nc(C)cc(=O)[nH]3)c2C)cc1,3,-1,3,-35*,-4
O=C1C=C(NC2=CC3OC(c4ccccc4)OCC3OC2=O)CCC1 (stereo not given),3,-1,-8,-31*,-5
CCC(C(=O)NCCc1c[nH]c2cc(OC)ccc12)c1ccccc1 (stereo not given),2,-1,3,-80*,-2
COCCNC(=O)c1ccc2snnc2c1,2,0,-1,3,4
CN(C)CCN(C(=O)c1ccc(S(=O)(=O)N2CCc3ccccc32)cc1)c1nc2ccc(F)cc2s1,2,0,-22,-36*,-11
Cc1cc(O)c(C(=O)c2cnc3c(c2)COc2ccccc2-3)cc1Cl,0,-1,35*,2,-1
CCCCNC(=O)c1cc2c(=O)n3cccc(C)c3nc2n1C,1,0,-1,9,-8
Cc1ccc(Nc2nnc(C3C(=O)N(C)C4(C)CC3c3cc(Br)ccc3O4)s2)cc1 (stereo not given),36*,0,3,8,9
O=C(NCC1CCCO1)c1ccc(S(=O)(=O)Nc2ccccc2F)cc1 (stereo not given),3,0,-7,-38*,-4
CCOCCn1cnc2sc(C(=O)Nc3ccccc3C(=O)OC)c(C)c2c1=O,0,1,4,1,-3
CCC(=O)Nc1nc2ccc(NC(=O)COc3ccccc3)cc2s1,2,-1,-21,-72*,-4
COC(=O)c1ccc(NC(=O)c2cc(S(=O)(=O)N3CCOCC3)cn2C)cc1,6,0,-2,-17,-3
Nc1nc(CN2CCN(Cc3ccc4c(c3)OCO4)CC2)nc(Nc2ccccc2)n1,2,-1,10,-47*,-10
Cc1ccc(Sc2cc(C(=O)NCCN(C)C)c3ccccc3n2)cc1,17,1,5,17,-9
OC(CN1CCCCC1)Cn1c2ccccc2c2ccccc21 (stereo not given),16,2,-1,5,-6
CC(=O)c1ccc(NC(=O)C2=CC(c3ccc(C)cc3)=NS(=O)(=O)N2C)cc1,1,0,-2,-46*,-1
CCOC(=O)C1CCCN(S(=O)(=O)c2ccc3c4c(cccc24)C(=O)N3CC)C1 (stereo not given),10,0,-4,-32*,.
CC(C)c1ccc(NC(=O)CN(C)S(=O)(=O)c2ccc3c(c2)n(C)c(=O)c(=O)n3C)cc1,1,-1,0,18,-1
O=C(Nc1ccc(F)cc1F)c1ccc2c(O)c(S(=O)(=O)c3ccc(Cl)cc3)c(=O)[nH]c2c1,1,-1,11,2,-1
CCCN1C2CCCC1CC(NC(=O)c1ccccc1OCC)C2 (stereo not given),1,-1,11,-81*,-2
COc1cc([N+](=O)[O-])cc(/C=C2/SC(=S)N(Cc3ccccc3)C2=O)c1O,110*,24,2,-3,0
CC(C)(CC(=O)OCC(=O)Nc1ccc(F)c(Cl)c1)CC1=NS(=O)(=O)c2ccccc2N1,13,0,-5,-1,-3
COc1cc(NC(=O)COc2ccc(Cl)cc2)ccc1-c1cc2ccccc2oc1=O,2,0,21,-41*,0
Cc1cccc(OC(=O)CSc2nnc(CNC(=O)c3ccccc3)o2)c1C,0,1,1,13,0
O=C(Nc1ccc(Br)cc1F)c1ncoc1-c1ccco1,-1,1,3,13,-1
SMILES,D1 agonist,TRHR ag,TRHR enhancer,D1 antag,D1 potentiator
COc1ccc(NC(=O)CCS(=O)(=O)c2ccc3nc(C)sc3c2)cc1OC,2,0,-5,-13,-2
COc1ccc(Cl)cc1C(=O)Nc1sc2c(c1C(=O)OC(C)C)CCCC2,0,1,2,-2,3
Cc1cccc(-c2nnc(-c3cccc(NC(=O)Cc4cccs4)c3)o2)c1,4,0,-6,-40*,1
CC(=O)N1CCN(C(=O)c2cc(C)nc3ccccc23)CC1,2,0,-4,11,0
Cc1ccc(NC(=O)CCC(=O)NNC(=O)NC23CC4CC(CC(C4)C2)C3)cc1C,50*,0,5,-11,-3
CCN(CCCNC(=O)CN1N=C(c2ccccc2)CCC1=O)c1cccc(C)c1,-4,-1,5,13,-1
CCCn1nnnc1NC(=O)c1cc(Br)ccc1OC,0,0,30*,3,-3
O=C1C=CC(=O)N1Nc1ccc(Br)cc1,9,1,33*,5,-5
COc1ccc(CCNS(=O)(=O)c2ccc(N3CCCCS3(=O)=O)cc2)cc1,22,-1,4,-28,1
O=C(NCCc1c[nH]c2ccccc12)c1cncc(Br)c1,10,7,13,-35*,-8
Cc1ccsc1/C=N/NC(=O)CNC(=O)c1ccccc1,0,1,-3,-47*,-2
O=c1cc(-c2ccccc2)n2c(SCc3cccc([N+](=O)[O-])c3)nnc2[nH]1,-3,0,2,.,-4
O=S(=O)(Nc1ccccc1)c1ccc(Oc2ncc(C(F)(F)F)cc2Cl)cc1,32*,3,2,-3,-2
O=C(Nc1cccc(F)c1)C1CCN(S(=O)(=O)c2cccc3nsnc23)CC1,7,-1,-8,-16,1
CC(C)(C)c1ccc(-c2noc(CCC(=O)Nc3cccc(Cl)c3)n2)cc1,8,3,28,-3,1
CCCCc1ccc(N/C(N)=N/c2nc(C)cc(C)n2)cc1,64*,23,-3,-8,4
Cn1cc(CCCC(=O)NCc2ccccc2Cl)c2ccccc21,3,0,-1,-4,-2
COc1ccc(Cl)cc1N/C(N)=N/c1nc(C)cc(=O)[nH]1,1,0,-3,-20,-4
COC(=O)c1ccc(/C=C(\C#N)c2nc3ccccc3s2)cc1,56*,15,3,26,2
